Experimental data taken from PubChem BioAssay (NCATS).
Results filed as inconclusive are left out. Where a call stands in place of a potency, no number is given. Values without a mark were called inactive. Calls of active or inactive are those of the source. The call rests on the fitted dose curve; in most records, active means well fitted curve in the direction sought with a large enough effect; inconclusive means small, poorly fitted or top-dose-only effect, or another doubt; inactive means no such curve, though single readings can be large; an effect the other way counts as inactive or inconclusive.

Experiment: P-glycoprotein substrates identified in KB-3-1 adenocarcinoma cell line, qHTS therapeutic library screen (AID 1346986); further: nearly all actives have a fitted effect of over 60% in size
Conditions: KB-3-1 parental cells viability, CellTiter-Glo, 72 h; series mostly up to 44.5 µM
Outline: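 Compounds were tested in dose-response against KB-3-1 and KB-8-5-11 cells at 37 degree C for 72 h, and viability was measured by luminescence. AC50 values came from curve fitting with class-based activity calls.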

Structure (SMILES)	Potency	outcome
CCC1NC(=O)C2C(Cl)C(Cl)CN2C(=O)C(C(C)O)NC(=O)CC(c2ccccc2)NC(=O)C(CO)NC1=O (stereo unspecified)	inactive	
Cc1cn(C[C@H](N)C(=O)O)c(=O)n(Cc2cc(-c3ccccc3)sc2C(=O)O)c1=O	inactive	
COC(=O)C1(C)CCC(O)C2(C)c3c(O)cc(C(C)C)cc3C(O)C(OC(C)=O)C12 (stereo unspecified)	inactive	
COCC1OC(=O)c2coc3c2C1(C)C1=C(C3=O)C2CCC(=O)C2(C)CC1O (stereo unspecified)	inactive	
C=C(CO)C(=O)O[C@H]1C/C(C)=C/CC/C(CO)=C/[C@H]2OC(=O)C(=C)[C@H]12	inactive	
CCCN1CCO[C@H]2c3cc(O)ccc3OC[C@@H]21	inactive	
COc1cc(C)[nH]c(=O)c1CNC(=O)c1c(C)n([C@H](C)C2CCOCC2)c2ccccc12	inactive	
CCC(C)(C#N)O[C@@H]1O[C@H](CO)[C@@H](O)[C@H](O)[C@H]1O (stereo partly specified)	inactive	
CC(=O)OC12C(O)C(C)C3(O)C4C=C(C)C(=O)C4CC(CO)=CC3C1C2(C)C (stereo unspecified)	inactive	
CC(N)Cc1c[nH]c2ccccc12 (stereo unspecified)	inactive	
C[C@@]1(C(=O)O)CC[C@]2(C)CC[C@]3(C)C4=CC(=O)c5cc(O)c(O)cc5[C@]4(C)CC[C@@]3(C)[C@@H]2C1	inactive	
C/C(O)=C(\C#N)C(=O)Nc1cc(Br)ccc1Br	inactive	
C/C=C(\C)C(=O)O[C@H]1[C@H](OC(C)=O)[C@]2(CO)[C@H](O)[C@H](O)[C@]3(C)C(=CCC4[C@@]5(C)CC[C@H](O[C@@H]6O[C@H](C(=O)O)[C@@H](O)[C@H](O[C@@H]7OC[C@H](O)[C@H](O[C@@H]8OC[C@H](O)[C@H](O)[C@H]8O)[C@H]7O)[C@H]6O[C@@H]6O[C@H](CO)[C@@H](O)[C@H](O)[C@H]6O)C(C)(C)C5CC[C@]43C)[C@@H]2CC1(C)C (stereo partly specified)		inactive [at 9.29 µM]
C[C@]12CC[C@@H](O)C[C@H]1CC[C@@H]1[C@@H]2CC[C@]2(C)C(=O)CC[C@@H]12	inactive	
Cn1ncnc1COc1nn2c(-c3c(F)cccc3F)nnc2cc1C1CCC1	inactive	

Experiment: P-glycoprotein substrates identified in KB-8-5-11 adenocarcinoma cell line, qHTS therapeutic library screen (AID 1346987); further: nearly all actives have a fitted effect of over 65% in size; further: potency means the concentration at half of the fitted maximal effect
Conditions: KB-8-5-11 (P-gp overexpressing) viability, CellTiter-Glo, 72 h; series mostly up to 44.5 µM
Outline: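 P-gp-mediated resistance screen: KB-8-5-11 cells treated 72 h with compounds in dose-response. CellTiter-Glo viability.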

Structure (SMILES)	Potency	outcome	activity change, negative = cytotoxicity
COC(=O)C1(C)CCC(=O)C2(C)c3c(O)cc(C(C)C)cc3C(O)C(OC(C)=O)C12 (stereo unspecified)	inactive		
COC(=O)[C@@]12C(=O)C(C)C(=O)[C@]1(C)C(C)=C[C@H]1[C@]3(C=O)CC[C@H](OC(C)=O)C(C)(C)[C@H]3CC[C@@]12C (stereo partly specified)	inactive		
CCC1NC(=O)C2C(Cl)C(Cl)CN2C(=O)C(C(C)O)NC(=O)CC(c2ccccc2)NC(=O)C(CO)NC1=O (stereo unspecified)	inactive		
COC1CC(OC2CCC3(C)C(=CCC4C3CCC3(C)C(C(C)OC5OC(COC6OC(CO)C(O)C(O)C6O)C(O)C(O)C5O)CCC43O)C2)OC(C)C1OC1OC(C)C(O)C(OC)C1O (stereo unspecified)		inactive [at 9.29 µM]	
OC1(c2ccc(Cl)cc2)c2ccccc2C2=NCCN21 (stereo unspecified)	inactive		
Cc1cn(C[C@H](N)C(=O)O)c(=O)n(Cc2cc(-c3ccccc3)sc2C(=O)O)c1=O	inactive		
COC1CC(OC2CCC3(C)C(CCC4C3CCC3(C)C(C5=CC(=O)OC5)C(OC(C)=O)CC43O)C2)OC(C)C1OC1OC(CO)C(O)C(O)C1O (stereo unspecified)	685 nM (active)		
N#C[C@@H](O[C@@H]1O[C@H](CO[C@@H]2O[C@H](CO)[C@@H](O)[C@H](O)[C@H]2O)[C@@H](O)[C@H](O)[C@H]1O)c1ccccc1	inactive		
CCC(C)(OC(C)=O)C(=O)O[C@H]1[C@H](OC(C)=O)C[C@@H]2[C@@](C)([C@@H]3C[C@H]4C=CO[C@H]4O3)[C@H](C)C[C@H](OC(C)=O)[C@@]2(COC(C)=O)[C@@]12CO2 (stereo partly specified)	inactive		
Cc1cccc(NC(=O)N[C@@H]2N=C(c3ccccc3)c3ccccc3N(C)C2=O)c1	inactive		
CN1C(=O)c2ccccc2NC(=O)C1Cc1ccccc1 (stereo unspecified)	inactive		
COC(=O)C1(C)CCC(O)C2(C)c3c(O)cc(C(C)C)cc3C(O)C(OC(C)=O)C12 (stereo unspecified)	inactive		
COCC1OC(=O)c2coc3c2C1(C)C1=C(C3=O)C2CCC(=O)C2(C)CC1O (stereo unspecified)	inactive		
C=C(CO)C(=O)O[C@H]1C/C(C)=C/CC/C(CO)=C/[C@H]2OC(=O)C(=C)[C@H]12	inactive		
C/C=C(\C)C(=O)OC1CC2C(C)(C)OC(=O)CC(OC(C)=O)C2(C)C2CC(OC(=O)C(C)C)C3(C)C(c4ccoc4)CC4OC43C12C (stereo unspecified)	inactive		
COC1C(O)C(C)OC(OC2C(CO)O[C@@H](O[C@@H]3CC4CCC5C(CC[C@]6(C)[C@@H](C7=CC(=O)OC7)CC[C@]56O)[C@@]4(C)[C@H](O)C3)C(O)C2O)C1O (stereo partly specified)	544 nM (active)		
CCCN1CCO[C@H]2c3cc(O)ccc3OC[C@@H]21	inactive		
COc1cc(C)[nH]c(=O)c1CNC(=O)c1c(C)n([C@H](C)C2CCOCC2)c2ccccc12	inactive		

Structure (SMILES)	Potency	outcome	activity change, negative = cytotoxicity
CCN1C[C@]2(COC)[C@H](O)C[C@H](OC)[C@]34[C@@H]5C[C@]6(O)[C@H](OC(=O)c7ccccc7)[C@@H]5[C@@](O)([C@H]([C@H](OC)[C@H]23)[C@@H]14)[C@@H](O)[C@@H]6OC	inactive		
CCC(C)(C#N)O[C@@H]1O[C@H](CO)[C@@H](O)[C@H](O)[C@H]1O (stereo partly specified)	inactive		
CC(=O)OC12C(O)C(C)C3(O)C4C=C(C)C(=O)C4CC(CO)=CC3C1C2(C)C (stereo unspecified)	inactive		
CC(N)Cc1c[nH]c2ccccc12 (stereo unspecified)	inactive		
C[C@]12CC[C@H]3[C@@H]([C@H](O)CC4=CC(=O)CC[C@@]43C)[C@@H]1CC[C@@H]2O	inactive		
C[C@@]1(C(=O)O)CC[C@]2(C)CC[C@]3(C)C4=CC(=O)c5cc(O)c(O)cc5[C@]4(C)CC[C@@]3(C)[C@@H]2C1	inactive		
C/C=C(\C)C(=O)O[C@H]1[C@H](OC(C)=O)[C@]2(CO)[C@H](O)[C@H](O)[C@]3(C)C(=CCC4[C@@]5(C)CC[C@H](O[C@@H]6O[C@H](C(=O)O)[C@@H](O)[C@H](O[C@@H]7OC[C@H](O)[C@H](O[C@@H]8OC[C@H](O)[C@H](O)[C@H]8O)[C@H]7O)[C@H]6O[C@@H]6O[C@H](CO)[C@@H](O)[C@H](O)[C@H]6O)C(C)(C)C5CC[C@]43C)[C@@H]2CC1(C)C (stereo partly specified)		inactive [at 9.29 µM]	
COC(=O)N1CCN(C(=O)Cc2ccc(Cl)c(Cl)c2)[C@@H](CN2CCCC2)C1	inactive		
C/C=C(\C)C(=O)OC1C(C)OC(OC2C(C)OC(OC3CCC4(C)C(=CCC5C4CCC4(C)C(C(C)OC6OC(COC7OC(CO)C(O)C(O)C7O)C(O)C(O)C6O)CCC54O)C3)CC2OC)C(O)C1OC (stereo unspecified)			7.92% [at 9.29 µM]
C[C@@]12C[C@@H](c3ccoc3)OC(=O)C1CC[C@]1(C)[C@H]2[C@H]2C=C[C@]1(O)C(=O)O2 (stereo partly specified)	inactive		
CCc1[nH]c2ccc(OC)cc2c1CCN(C)C	inactive		
C[C@]12CC[C@@H](O)C[C@H]1CC[C@@H]1[C@@H]2CC[C@]2(C)C(=O)CC[C@@H]12	inactive		
CC(CCc1ccc(O)cc1)O[C@@H]1O[C@H](CO[C@H]2OC[C@](O)(CO)[C@H]2O)[C@@H](O)[C@H](O)[C@H]1O (stereo partly specified)	inactive		
CN(C(=O)Cc1ccccc1)C(CN1CCCC1)c1ccccc1 (stereo unspecified)	inactive		
CC(C)[C@@H](CN1CC[C@@](C)(c2cccc(O)c2)[C@@H](C)C1)NC(=O)[C@H]1Cc2ccc(O)cc2CN1	inactive		
Cn1ncnc1COc1nn2c(-c3c(F)cccc3F)nnc2cc1C1CCC1	inactive		
Cc1cc(C(=O)CN2CCCC2)c(C)n1-c1ccc(F)cc1	inactive		
CO[C@@H]1[C@H](O)[C@@H](O[C@@H]2C[C@H]3CC[C@@H]4C(CC[C@]5(C)[C@@H](C6=CC(=O)OC6)CC[C@]45O)[C@@]3(C)[C@H](O)C2)O[C@H](C)[C@@H]1O[C@@H]1O[C@H](CO)[C@@H](O)[C@H](O)[C@H]1O (stereo partly specified)	385 nM (active)		
